Test results: PubChem BioAssay (EPA / NIEHS)
Records with an inconclusive call do not appear. Calls of active or inactive are those of the source. Rule for the calls: active = hit-call score of the fitted dose curve at least 0.9, where 1 is the maximum; inconclusive = response in the unintended direction; inactive = score below 0.9.

Each molecule was assayed against Androgen receptor (Homo sapiens) (UniProt P10275) (assay: ATG_AR_TRANS: Attagene TRANS-FACTORIAL HepG2 Assay for human Androgen Receptor (AR) (AID 2282973)). Settings: HepG2 Attagene TRANS-FACTORIAL AR reporter transcription.
Chain of Androgen receptor (Homo sapiens) (P10275 whole entry, looked up, the tested form may be a part): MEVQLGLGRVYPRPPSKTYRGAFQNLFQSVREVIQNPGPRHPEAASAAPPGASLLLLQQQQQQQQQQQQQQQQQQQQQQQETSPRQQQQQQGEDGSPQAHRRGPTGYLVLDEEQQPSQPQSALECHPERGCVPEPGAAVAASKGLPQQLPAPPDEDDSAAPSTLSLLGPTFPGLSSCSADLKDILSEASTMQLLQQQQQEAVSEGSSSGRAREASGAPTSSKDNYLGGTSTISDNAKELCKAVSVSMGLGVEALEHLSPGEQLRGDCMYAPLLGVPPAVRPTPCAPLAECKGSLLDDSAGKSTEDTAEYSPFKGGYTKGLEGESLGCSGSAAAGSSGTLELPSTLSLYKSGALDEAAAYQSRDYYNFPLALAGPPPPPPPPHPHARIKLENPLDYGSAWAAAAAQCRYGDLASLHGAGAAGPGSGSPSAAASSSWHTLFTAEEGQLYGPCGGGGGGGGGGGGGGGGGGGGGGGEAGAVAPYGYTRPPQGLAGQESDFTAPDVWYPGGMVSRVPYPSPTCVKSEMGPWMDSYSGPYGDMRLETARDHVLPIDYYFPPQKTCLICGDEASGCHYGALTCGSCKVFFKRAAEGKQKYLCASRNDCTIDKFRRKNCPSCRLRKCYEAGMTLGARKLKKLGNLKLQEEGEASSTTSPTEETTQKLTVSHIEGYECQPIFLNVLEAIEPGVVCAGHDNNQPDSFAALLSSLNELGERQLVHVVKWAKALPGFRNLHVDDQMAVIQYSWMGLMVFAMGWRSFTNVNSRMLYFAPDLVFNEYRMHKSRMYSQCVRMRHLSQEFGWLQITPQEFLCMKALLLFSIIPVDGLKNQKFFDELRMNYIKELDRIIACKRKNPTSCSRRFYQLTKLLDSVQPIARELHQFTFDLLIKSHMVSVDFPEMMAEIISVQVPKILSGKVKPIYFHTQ
Outline: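 HepG2 cells transiently transfected with multiplexed GAL4-UAS reporter units and chimeric NR-Gal4 fusion; 24 h compound exposure. Reporter mRNA measured by RT-PCR, 6-FAM labelling, HpaI digestion and capillary electrophoresis; gain-of-signal fitted relative to DMSO baseline.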

outcome, inactive:
COc1ccc(C(C)=O)cc1
C=CC(F)(F)C(F)(F)C(F)(F)C(F)(F)F
CC(=O)CC(C)C
C=C(C)C(=O)OCC(F)(F)C(F)(F)C(F)(F)C(F)F
CC(C)[C@@H]1CC[C@@H](C)C[C@H]1O
CC(C)(C)c1ccc(OC2CCCCC2O)cc1 (stereo not given)
CCCCC[C@H](O)CC(=O)CCc1ccc(O)c(OC)c1
COc1cc2c(c(OC)c1OC)-c1ccc(OC)c(=O)cc1[C@@H](NC(C)=O)CC2
C[N+](C)(CCCNS(=O)(=O)CCC(F)(F)C(F)(F)C(F)(F)C(F)(F)C(F)(F)C(F)(F)F)CC(=O)[O-]
CCc1c(C)cc(N)c(CC)c1N
C=CC(=C)CCCC(C)(C)OC(C)=O
OC[C@H]1O[C@@H](O[C@H]2[C@H](O)[C@@H](O)[C@H](O)O[C@@H]2CO)[C@H](O)[C@@H](O)[C@H]1O
O=c1cc(-c2ccccc2)oc2ccc3ccccc3c12
CC1COCc2cc3c(cc21)C(C)(C)C(C)C3(C)C (stereo not given)
C#CC(C)N(C)C(=O)Nc1ccc(Cl)cc1 (stereo not given)
NNC(=O)c1cccc(C(=O)NN)c1
CCOC(=O)OC(=O)OCC
N=C(N)C(F)(F)C(F)(F)C(F)(F)C(F)(F)C(F)(F)C(F)(F)C(F)(F)F
OCC(O)CC(F)(F)C(F)(F)C(F)(F)C(F)(F)C(F)(F)C(F)(F)C(F)(F)C(F)(F)F (stereo not given)
O=S(=O)(O)C(F)(F)C(F)(F)C(F)(F)C(F)(F)C(F)(F)C(F)(F)C(F)(F)F
